Among all 360,000 compounds or so, about 950 (0.26%) were called active. The entries come from a sample that favours actives as a whole. A number with no mark means an inactive call. Rule as the data show it: active = inhibition above about 11%; inactive = the rest.
Assay: growth loss of phage-infected E. coli, primary screen, RecBCD inhibitor project, absorbance, with phage, HTS (AID 651602)
Settings: at 11.9 µM, stronger effect = higher value

Row | Structure (SMILES) | inhibition
1 | NC(=S)NN=Cc1ccc(OC(=O)COc2cc(Cl)c(Cl)cc2Cl)cn1 | 11.6% (active)
2 | C=CC[C@]12C[C@@]3(O[C@H](c4ccc(C(F)(F)F)cc4)N=C3C[C@H](c3ccc(OC)cc3)[C@H]1C)N(C1CCN(Cc3ccccc3)CC1)C2=O | 6.28%
3 | CCCCOCC1CN(CCCC)S(=O)(=O)c2c(Oc3ccc(F)cc3)cccc2O1 (stereo not drawn) | 5.95%
4 | CC1(C(=O)NS(=O)(=O)c2ccccc2)CCN1C(=O)Cc1ccc(-c2ccccc2)cc1 (stereo not drawn) | -0.69%
5 | N#Cc1ccc(OCCCN2CCC(C(O)(c3ccccc3)c3ccccc3)CC2)c(F)c1 | 0.63%
6 | CC[C@H]1OC(=O)[C@H](C)[C@@H](O[C@H]2C[C@@](C)(OC)[C@@H](O)[C@H](C)O2)[C@H](C)[C@@H](O[C@@H]2O[C@H](C)C[C@H](N(C)C)[C@H]2O)[C@](C)(O)C[C@@H](C)[C@@H]2N[C@@H](COCCOC)O[C@H]([C@H]2C)[C@]1(C)O | 39.4% (active)
7 | COC(=O)C1=C(C(=O)OC)C2C=C(C(C)C)C1C(=O)C2(C)O (stereo not drawn) | 3.33%
8 | CCN1CCN(C(=O)N[C@@H](C(=O)N[C@@H]2C(=O)N3C(C(=O)O)=C(CSc4nnnn4C)CS[C@H]23)c2ccc(O)cc2)C(=O)C1=O | 103% (active)
9 | COC(=O)[C@]12C[C@H](CC(=O)N3CCN(C(=O)C4CC4)CC3)C(=O)N(Cc3ccc4c(c3)OCO4)C1=C[C@H](C(C)(C)C)O[C@@H]2C | 2.87%
10 | Nc1ncnc2c1ncn2C1OC(CO)CC1O (stereo not drawn) | 3.4%
11 | CC1(C)OC(=O)C2=C(CC(CCc3ccccc3)OC2c2ccc(Cl)cc2)O1 (stereo not drawn) | 0.56%
12 | O=C(Nc1ccc(Br)cn1)c1ccc([N+](=O)[O-])o1 | 15.1% (active)
13 | CCn1cc(C(=O)NCCC(=O)NCCO)c(=O)c2cc3c(cc21)OCO3 | 0.08%
14 | CCn1cc(C(=O)NCCO)c(=O)c2cc(F)c(N3CCN(C)CC3)cc21 | 92.5% (active)
15 | Nc1ncnc2c1ncn2[C@@H]1O[C@H](C(=O)N[C@@H](CCc2ccccc2)C(=O)NCC(=O)N2CCOCC2)[C@@H](O)[C@H]1O | 2.03%
16 | Cc1cccc(C)c1NC(=O)CN1CCN(c2ccc(F)cc2)CC1 | 2.55%
17 | O=C(CN1CCN(c2ccc(Cl)cc2)CC1)c1ccccc1 | 4.29%
18 | COC(=O)C1=C(C)N(Cc2ccc(C(F)(F)F)cc2)C(=NCc2ccc(C(F)(F)F)cc2)NC1c1cccc(Cl)c1 (stereo not drawn) | 1.58%
19 | Nc1ncnc2c1ncn2[C@@H]1O[C@H](C(=O)N[C@@H](CCc2ccccc2)C(=O)N2CCCN(Cc3cccs3)CC2)[C@@H](O)[C@H]1O | 2.53%
20 | O=C(Nc1ccc(Br)cn1)c1ccc([N+](=O)[O-])cc1Cl | 1.57%
21 | Nc1c(C(=O)Nc2ccc3c(c2)OCCO3)nnn1Cc1ccccc1 | 5.25%
22 | Cn1ccc(=Nc2ccc(NC(=O)c3ccc(N=c4ccn(C)c5ccc([N+](=O)[O-])cc45)cc3)cc2)cc1 | 70.7% (active)
23 | C=CCN=C1NC(c2ccccc2)C(C(=O)OC)=C(C)N1Cc1ccc(C(F)(F)F)cc1 (stereo not drawn) | 3.49%

From PubChem BioAssay AID651602 (The Scripps Research Institute Molecular Screening Center, 2012)
